Assay outcomes (PubChem)
An excerpt weighted towards active compounds, which were near 0.87% of everything screened.
RECQ1 inh: inhibitors of human RECQ1 DNA helicase. P46063. RECQ1 DNA unwinding, red fluorescence kinetic read. Potency, µM (series often up to 57.3 µM), actives largely listed as inhibitors. hit rate 0.54% among 240,000; also: nearly all actives have a fitted effect of over 30% in size
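RECQ1T1 50 nM; forked duplex (20 bp + 30-nt ss tails) 200 nM, ATP 2 mM final; pH 8.0, 2 mM MgCl2, 2.5 ug/ml poly(dI-dC); 15 min compound preincubation; discontinuous kinetic read over 2 h at RT.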
FEN1 inhibitor: blocks human flap endonuclease 1 | Recombinant FEN1 flap cleavage, fluorescence, 15 min | Potency, µM (highest dose often 114 µM), usual class: inhibitors | hit rate 0.35% among 390,000; also: nearly all actives have a fitted effect of over 65% in size
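FEN1 at 10 nM preincubated with compounds 15 min at room temperature, then flap DNA substrate added at 50 nM final. Signal read at 0 and 15 min; concentration-response fitted with four-parameter Hill equation.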
WRN inhibitor: blocks human WRN helicase. Q14191. WRN helicase unwinding, fluorescent forked duplex, kinetic. Potency, µM (top dose mostly 114 µM), usual class: inhibitors. hit rate 0.46% among 360,000. AID 651768; also: nearly all actives have a fitted effect of over 55% in size
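WRN at 20 nM final preincubated with compound 15 min at room temperature; reaction started with 100 nM fluorophore/quencher forked duplex oligonucleotide and 2 mM ATP final. Unwinding followed kinetically by red fluorescence (ex 525, em 598 nm).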
APE1 inh: inhibitors of human APE1 endonuclease. P27695. recombinant APE1, TAMRA/BHQ-2 abasic DNA cleavage fluorescence. Potency, µM (highest dose often 65.8 µM), usual class: inhibitors. hit rate 0.35% among 350,000; also: nearly all actives have a fitted effect of over 55% in size
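Incision of a quenched TAMRA/BHQ-2 THF abasic-site duplex (50 nM) by 0.75 nM APE1, after 15 min compound preincubation, measured as fluorescence increase over three 60 s reads. Values normalized to buffer, DMSO and NSC13755 control wells.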
BLM inh: inhibitors of human Bloom syndrome helicase BLM; recombinant BLM DNA unwinding, fluorescence dequenching; hit rate 0.2% among 350,000; Potency, µM (doses to about 56.1 µM), actives largely listed as inhibitors; P54132; also: nearly all actives have a fitted effect of over 35% in size
Target sequence (P54132 whole entry, looked up): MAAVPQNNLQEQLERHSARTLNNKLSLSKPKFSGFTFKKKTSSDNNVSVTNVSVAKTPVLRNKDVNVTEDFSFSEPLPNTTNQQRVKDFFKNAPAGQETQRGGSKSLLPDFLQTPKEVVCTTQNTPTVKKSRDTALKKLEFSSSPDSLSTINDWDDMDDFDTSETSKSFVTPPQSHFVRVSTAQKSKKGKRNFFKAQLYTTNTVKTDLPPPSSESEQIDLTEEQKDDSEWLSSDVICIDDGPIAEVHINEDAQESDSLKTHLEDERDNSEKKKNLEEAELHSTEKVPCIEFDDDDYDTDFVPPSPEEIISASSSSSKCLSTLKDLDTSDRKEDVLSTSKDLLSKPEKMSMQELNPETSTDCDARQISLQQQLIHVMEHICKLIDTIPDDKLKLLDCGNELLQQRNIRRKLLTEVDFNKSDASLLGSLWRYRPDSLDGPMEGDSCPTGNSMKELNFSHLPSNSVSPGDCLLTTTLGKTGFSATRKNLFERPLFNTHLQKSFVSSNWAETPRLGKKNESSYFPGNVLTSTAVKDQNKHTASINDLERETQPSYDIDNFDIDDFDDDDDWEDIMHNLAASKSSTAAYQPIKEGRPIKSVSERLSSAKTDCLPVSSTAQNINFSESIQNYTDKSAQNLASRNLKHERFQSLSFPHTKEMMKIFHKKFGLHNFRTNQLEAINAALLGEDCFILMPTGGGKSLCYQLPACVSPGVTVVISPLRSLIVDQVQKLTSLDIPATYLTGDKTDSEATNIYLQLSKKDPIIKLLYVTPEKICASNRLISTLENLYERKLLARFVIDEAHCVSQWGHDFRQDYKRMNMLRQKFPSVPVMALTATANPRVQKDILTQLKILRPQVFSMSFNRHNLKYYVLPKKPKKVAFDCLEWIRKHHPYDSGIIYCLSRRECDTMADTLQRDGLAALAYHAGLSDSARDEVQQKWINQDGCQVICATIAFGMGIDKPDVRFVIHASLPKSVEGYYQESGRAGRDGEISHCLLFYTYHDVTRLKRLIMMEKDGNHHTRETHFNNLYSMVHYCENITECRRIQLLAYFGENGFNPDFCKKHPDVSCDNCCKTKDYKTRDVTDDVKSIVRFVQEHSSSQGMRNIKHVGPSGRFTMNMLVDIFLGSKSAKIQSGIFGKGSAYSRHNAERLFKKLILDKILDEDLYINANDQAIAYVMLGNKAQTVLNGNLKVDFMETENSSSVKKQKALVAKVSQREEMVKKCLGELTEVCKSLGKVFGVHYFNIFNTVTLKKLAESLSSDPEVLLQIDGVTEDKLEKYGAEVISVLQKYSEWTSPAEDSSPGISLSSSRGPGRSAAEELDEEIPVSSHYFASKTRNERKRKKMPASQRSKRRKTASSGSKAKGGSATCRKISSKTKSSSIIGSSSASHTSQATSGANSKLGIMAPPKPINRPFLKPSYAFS
Hits are given with their value; . = inactive; ? = inconclusive; / = no result given; ! = not active in a repeat; [ ] = dose if it differs, or a comment. Calls follow the shape of the dose curve; as a rule, active = well fitted curve in the direction sought with a large enough effect; inconclusive = small, poorly fitted or top-dose-only effect, or another doubt; inactive = no such curve, though single readings can be large; an effect the other way counts as inactive or inconclusive.

SMILES	RECQ1 inh	FEN1 inhibitor	WRN inhibitor	APE1 inh	BLM inh
COc1cc2c(NC3CCN(C(C)C)CC3)nc(N3CCCN(C)CC3)nc2cc1OCCCN(C)C	/	31.6µM	/	/	/
CCc1c(C(C)S(=O)(=O)c2ccc(C)cc2)[nH]c(=O)n1-c1ccc(C)cc1 (centres undefined)	.	.	.	.	.
CCNc1nc(NCC)n2c(SCC(=O)Nc3cccc(F)c3)nnc2n1	/	.	.	12µM	/
COc1ccc(NC(=O)/C(Cl)=C(/Cl)S(=O)(=O)Cc2ccc(C)cc2)cn1	.	.	50µM	.	.
CC(=O)N(/C=C1\SC(=S)N(c2ccccc2)C1=O)c1ccccc1	31.6µM	.	.	.	.
Cc1ccc(-n2c(Cc3cccn3C)nnc2SCC(N)=O)cc1	.	.	.	.	.
CCN1C(=O)c2ccccc2S(=O)(=O)c2ccc(C(=O)NCc3ccccc3Cl)cc21	/	.	/	/	.
CC1CCC2C(=O)N3C(CCC(C)C3c3ccc(-c4ccco4)cc3)C(=O)N2C1c1ccc(-c2ccco2)cc1 (centres undefined)	2.5µM	/	/	4µM	3.5µM
NC(=O)c1cc[n+](CC2=C(C(=O)O)N3C(=O)[C@@H](NC(=O)C(c4ccccc4)S(=O)(=O)[O-])[C@H]3SC2)cc1 (some centres undefined)	.	2.2µM	/	.	.
COc1ccc(-n2c(O)c(/C=N/Nc3nc(C)cc(C)n3)c3ccccc3c2=O)cc1OC	.	.	.	.	.
Oc1cccc(-c2sc3ccccc3c2-c2ccc(OCCN3CCCCC3)cc2)c1	/	/	.	/	/
COc1ccc(S(=O)(=O)Nc2cccc(S(=O)(=O)N3CCCCCC3)c2)cc1	.	.	.	.	.
COC(=O)c1ccc(O)cc1	.	.	.	.	.
OC[C@H]1NC[C@H](O)[C@@H](O)[C@@H]1O	.	/	/	.	.
Cc1ccc(S(=O)(=O)Nc2ccc(Br)cc2C(NCC(=O)O)c2ccccc2)cc1 (centres undefined)	.	.	.	.	.
CCCN=C1CC(C)(C)CC(=O)/C1=C(/O)CCCN1C(=O)c2ccccc2C1=O	.	.	.	.	.
N#Cc1ccc(N=c2ssnc2Cl)cc1	.	?	39.8µM!	.	.
COc1cc(NC(=O)C2CCN(S(=O)(=O)c3c(C)noc3/C=C/c3c(C)cc(C)cc3C)CC2)cc(OC)c1	/	.	/	/	.
COc1ccc([N+](=O)[O-])cc1NC(=O)Nc1ccc(OC)c(OC)c1	.	.	?	.	32µM
Cc1ccc(C)c(N2C(=N)S/C(=C\c3ccc(-c4ccccc4C(=O)O)o3)C2=O)c1	.	.	?	?	.
COc1cc2c[n+](C)c3c4ccccc4ccc3c2cc1OC	/	6.31µM	.	/	/
COc1ccc(-c2ccc3c(=O)cc(-c4ccsc4)oc3c2)cn1	/	50µM	50µM	.	/
C/C=C\C1=C(CO)C(=O)[C@@H]2OC2C1=O (some centres undefined)	3.5µM	/	/	1.6µM	.[12.4 µM]
CS(=O)(=O)c1sc(C#N)c2c1C(=O)CC(c1ccccc1)C2 (centres undefined)	.	.	39.8µM	.	.
CC(C)(C)n1ncc2c(=O)n(Cc3ccc(Cl)cc3C(F)(F)F)cnc21	/	.	/	.	/
CC(=O)Oc1cc(C(=O)OCC(=O)NC23CC4CC(CC(C4)C2)C3)cc(OC(C)=O)c1OC(C)=O	/	14µM	14µM	/	/
